# According to the OligoGym collection:
# Target: EAPP
# Assay: pooled miR-30 sensor sort-seq; sequence = guide strand
# Details: shRNA
# Note: reference of the scale not given here.
row,Sequence,sensor-assay potency score (higher = more potent)
1,TAGATGATTCACTTTCTCCGGT,0.266
2,TCATCGTAGTACCTTGTCGGAG,-1.04
3,AAAGACTTCATCCTTGTCGTAG,-0.0566
4,TTTATATCTTAGAACCTCCTCT,0.652
5,TACTGCTCTGTCTTCATCCTCG,0.413

# Target: EBNA1BP2
# Assay: as above
# Details: shRNA
row,Sequence,sensor-assay potency score (higher = more potent)
1,TATTTGACCCTTTCTTGCCAGG,-1.16
2,TTAGTCTGCAGCTTCTGTCGAA,0.0417
3,TTCTGGATCAACAGCTTTCTGG,-1.11
4,TAGTCTGCAGCTTCTGTCGAAT,-0.943
5,TACATCATCATAGCTCTCCCGA,-0.31
6,TCATCTTCTCTCTTGTTCGTTT,-0.122
7,TATACCGTCGTTTAGCACTGGG,-0.643
8,TTTCTTAATAGCATTCATCATA,-1.2
9,TAGAAACTCATCTCTCGCTGGA,0.612
10,ATAGAAACTCATCTCTCGCTGG,0.115
11,TTCATCTTCTCTCTTGTTCGTT,0.27
12,ATCAACAGCTTTCTGGTCCTTG,-0.301
